Source: PubChem
This is a sample that favours compounds with a hit; in the whole collection about 2.9% have one here.
PvdQ inh = P. aeruginosa PvdQ acylase inhibitors, primary screen, biochemical, fluorescence, plate reader and imaging, single point. PvdQ acylase [Pseudomonas aeruginosa LESB58]. purified PvdQ acylase. inhibition, % at 10 µM. 0.063% of 340,000 active. AID 488965, 2010; in the data active means inhibition above about 30%, passing the limit was not always enough; inconclusive means no clear call, values can overlap the other calls;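 further: 0% = vehicle neutral wells and 100% = reference inhibitor wells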
Wnt act = Wnt/beta-catenin pathway activators, primary screen, cell-based, plate reader, single point; AID 743398, 2014; 1.2% of 300,000 active; activation, % at 9.35 µM; Wnt/beta-catenin reporter cell assay, activator; in the data active means activation above about 30%, passing the limit was not always enough; inconclusive means no clear call, values can overlap the other calls;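 further: 0% = neutral control wells and 100% = positive control wells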
Vif inh = HIV Vif self-association inhibitors, primary screen, imaging, HEK293T, single point; HEK293T cells, Vif self-association by quenched fluorescence, 24 h; inhibition, % at 7.49 µM; 0.35% of 340,000 active; in the data active means inhibition above about 50%, passing the limit was not always enough; inconclusive means no clear call, values can overlap the other calls; inactive means below about 31%
esBAF inh = Bmi1 luciferase reporter increase in mESCs, primary screen, esBAF inhibitor project, mouse ES cells, Bmi1 luciferase knock-in, single point; 24 h; 100% = twice the neutral-well signal; reporter increase, % at 12.5 µM; 2% of 350,000 active; AID 602393, 2012; in the data active means activation above about 40%; inconclusive means no clear call, values can overlap the other calls;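 further: 0% = median of the plate's neutral control wells and 100% = double that signal; a rise in the Bmi1 reporter signal indicates esBAF inhibition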
MITF TRPM1 HTS = activators of MITF-driven TRPM1 promoter reporter, primary screen, cell-based, SK-MEL-5, luciferase, single point. SK-MEL-5 TRPM1-promoter luciferase, 24 h; % of positive control, neutral wells = 0. activation, % at 12.5 µM. 0.75% of 300,000 active. AID 588334, 2011;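 active means mean activation of at least 80% with every replicate also reaching 80%; inconclusive means mean reaches 80% but some replicate falls short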;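 further: 0% = neutral control wells and 100% = parthenolide positive control wells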
N-glyco inh = increase of ERlucT glycosylation luciferase signal, primary screen, N-linked glycosylation inhibitor project, D54 ERlucT cells, luminescence, set 2. 0.23% of 360,000 active. D54 ERlucT glycosylation luciferase reporter, 24 h; percent of 100 nM tunicamycin response. AID 588692, 2011. reporter increase, % at 12.5 µM;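 active means mean luciferase reporter signal, scaled so untreated is 0 and the glycosylation-blocking control 100, at or above a set limit in every replicate; inconclusive means mean reaches the limit but not every replicate does; inactive means mean below the limit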;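 further: luciferase carries N-glycosylation sites so blocking glycosylation raises the light; 0% = median of neutral control wells and 100% = median of 100 nM tunicamycin wells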
* hit, by the source's call; ? = inconclusive; nt = no result given.

SMILES	PvdQ inh	Wnt act	Vif inh	esBAF inh	MITF TRPM1 HTS	N-glyco inh
Nc1ccccc1C(=O)/C=C/c1ccc2c(c1)OCO2	-2	35*	-1	73*	85*	-7
COCC(=O)N(C)C[C@@H]1Oc2cc(C#CC(C)(C)O)ccc2S(=O)(=O)N([C@H](C)CO)C[C@@H]1C	nt	nt	nt	-5	nt	nt
CCn1c2ccccc2c2cc(NC(=O)COc3ccccc3OC)ccc21	3	nt	1	nt	-12	16
COc1ccc(C(=O)Nc2nc3cc4c(cc3s2)OCCO4)c(OC)c1	3	17	78*	nt	1	-1
Cc1ccc(NC(=O)c2cc3ccccc3cc2O)cc1	-13	46*	-17	44*	78	-4
C[C@@H]1CN([C@H](C)CO)C(=O)c2cc(NC(=O)Nc3ccccc3)ccc2O[C@H]1CN(C)C(=O)Nc1cccc2ccccc12	nt	nt	nt	5	nt	nt
COCC(=O)Nc1ccc2c(c1)C(=O)N(C)C[C@@H](OC)[C@H](C)CN(Cc1ccccn1)[C@H](C)CO2	nt	nt	nt	0	nt	nt
COc1ccc(OC)c(Nc2ncnc3c2cnn3-c2ccccc2)c1	-1	nt	4	28	24	0
CC(C)(C)c1csc(NC(=O)c2ccc(Br)o2)n1	-17	-1	-9	nt	65	-4
Cc1ccc(C(=O)NNC(=O)c2ccc3ccccc3c2)cc1	-14	-1	9	67*	47	1
COc1ccc(C(=O)Nc2cc3c(cc2Cl)OCCCO3)cc1	-7	nt	nt	59*	77	-7
O=c1[nH]c(CSc2nc3ccccc3s2)nc2cc(Cl)ccc12	nt	-2	nt	nt	nt	nt
CC(C)C[C@@H](CSc1ccc(Br)cc1)N1CCN(CC(C)C)CCC1=O	-5	18	-4	26	69	-7
Oc1cc(NCc2cccnc2)ccc1-c1nc2ccccc2o1	-2	86*	4	78*	nt	11
NC(=O)CSc1nnc(NC(=O)C23CC4CC(CC(C4)C2)C3)s1	-10	nt	-6	nt	42	3
Nc1ncn([C@@H]2O[C@H](CO)[C@@H](O)[C@H]2O)c(=O)n1	-23	-11	-5	67*	-77	3
COc1ccc(NC(=O)Nc2ccc3nccnc3c2)cc1	9	nt	-7	55*	96*	-2
Fc1ccccc1/C=N/Nc1ccc(Cl)nn1	2	1	7	55*	49	5
COc1ccc(CN=C2Nc3ccccc3CS2)cc1	13	nt	-12	61*	nt	-5
Cc1ccc(NC(=O)c2cc(-n3cnnc3)ccc2Cl)cc1	-2	nt	-2	3	-5	3
Cc1ccc(C(=O)Nc2ccc3c(c2)OCCO3)cc1	-4	1	2	-61	nt	-18
C[C@@H]1CN([C@H](C)CO)C(=O)c2cccc(NC(=O)Nc3ccccc3)c2O[C@@H]1CN(C)Cc1ccc(C(=O)Nc2ccccc2N)cc1	nt	nt	nt	-22	nt	nt
Cc1ccc(Oc2cnc3ccccc3n2)cc1	-19	nt	1	28	109*	-8
CN1C[C@@H](O)COC[C@H]2O[C@H](CC(=O)N3CCN(c4ccccc4)CC3)CC[C@@H]21	nt	nt	nt	5	nt	nt
Cc1noc(/C=C/Nc2ccc(F)cc2F)c1[N+](=O)[O-]	8	40*	-5	nt	47	-7
SMILES	PvdQ inh	Wnt act	Vif inh	esBAF inh	MITF TRPM1 HTS	N-glyco inh
CCCC(=O)Nc1sc2c(c1C#N)CCCC2	-19	nt	nt	53*	70	1
CCC(C)NC(=O)CO/N=C/c1ccccc1OC(F)F (stereo not given)	13	-3	1	nt	-4	2
COc1ccccc1CNC(=O)C[C@H]1CC[C@@H]2[C@H](COC[C@@H](O)CN2C(=O)Nc2ccc(F)cc2)O1	nt	nt	nt	9	nt	nt
CO[C@H]1CN(C)C(=O)c2cc(NC(=O)Cc3ccccc3)ccc2OC[C@@H](C)N(CC2CC2)C[C@H]1C	nt	nt	nt	-3	nt	nt
CN1CCSc2ccc(C(=O)Nc3cc(F)ccc3F)cc21	-16	43*	1	13	97*	-7
C[C@H]1CN([C@@H](C)CO)C(=O)Cc2cc(NC(=O)Nc3ccc4c(c3)OCO4)ccc2O[C@H]1CN(C)Cc1ccc(Cl)c(Cl)c1	nt	nt	nt	4	nt	nt
O=C(O)c1ccc(-c2nnc(-c3cccc(Br)c3)o2)cc1	-1	12	-8	71*	64	5
Cc1cc(/C=N/NC(=O)c2ccccc2F)c(C)n1-c1ccccc1	-2	52*	-4	nt	97*	-7
CCNC(=O)Nc1ccc2c(c1)C(=O)N(C)[C@H]1CC[C@H](CC(=O)NCc3cccc(F)c3)O[C@H]1CO2	nt	nt	nt	5	nt	nt
Cc1ccc(-c2cn(-c3ccccc3)c(SCC(=O)NC3CCS(=O)(=O)C3)n2)cc1C (stereo not given)	-7	0	6	nt	99*	-4
Cc1ccc(C)c(NC(=O)c2cc(-c3cc(C)ccc3O)n[nH]2)c1	-17	26	7	50*	117*	1
COC(=O)c1cc(/C=C/c2ccccc2)[nH]n1	0	6	0	61*	67	0
CCOc1ccc2nc(NS(=O)(=O)Cc3ccccc3)sc2c1	-9	nt	106*	39	nt	23
CCSc1ncccc1-c1nc2ccccc2[nH]1	-12	15	2	21	4	2
Cc1cccc(CC(C)NC(=O)c2cc(COc3ccc(F)cc3F)on2)n1 (stereo not given)	-5	8	-2	42*	15	-1
N#C/C(=C/c1ccc(N2CCCCC2)o1)C(=O)Nc1ccc(Cl)cc1	1	nt	nt	60*	78	-2
O=C(COc1ccc(C(=O)c2ccccc2)cc1)NCc1ccc(F)cc1	-2	nt	6	nt	-9	29*
CCCSc1nsc(NC(=O)c2cccnc2OCC)n1	6	-1	4	nt	-10	1
CCNC(=O)C[C@H]1CC[C@H](NC(=O)C2CCC2)[C@H](CO)O1	nt	nt	nt	-1	nt	nt
COc1ccc(-c2cc3ccccc3[nH]2)cc1	5	54*	2	39	?	-3
O=C1C2C3C=CC(C4CC34)C2C(=O)N1/N=C/c1ccc([N+](=O)[O-])s1 (stereo not given)	7	12	2	nt	20	1
Cc1ccccc1Nc1c(-c2ccc(N3CCOCC3)cc2)nc2cnccn12	-13	33*	4	56*	36	-9
CC(C)C(=O)N=c1sc2cccc(F)c2n1C	4	-2	-3	2	15	2
O=C(Cc1cccs1)N/N=C/C=C/c1ccccc1[N+](=O)[O-]	nt	-1	0	nt	nt	-2
COc1cc(CNc2ccc3[nH]c(=O)[nH]c3c2)ccc1OCc1ccc(Cl)cc1	-16	11	-2	55*	nt	0
Cc1c(CC(C)C)nc(N)c(C#N)c1-c1ccccc1	-5	nt	?	87*	-3	-2
COc1ccc(-c2nn(-c3ccccc3)cc2/C=N/Nc2cccc(C(=O)O)c2)cc1	0	3	-2	47*	41	3
Cc1cc(NC(=O)OC2CCCCC2)ccc1[N+](=O)[O-]	6	16	-10	67*	120*	-11
